Experiment [1] can be described thus: High-throughput drug toxicity screening in the BPDCN cell line Gen2.2 (AID 1224824).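 Also: cells exposed to compounds for 48 h before reading.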 The settings on record: Gen2.2 BPDCN cells; at 45.8 µM (top of the series) unless noted. A digest of the protocol:
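Gen2.2 cells (500/well) in phenol red-free RPMI with 10% FBS were exposed to compounds for 48 h at 37 °C, 5% CO2. Viability was read by CellTiter-Glo luminescence and normalized to DMSO (100%) and 9.2 uM bortezomib (0%).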

Experiment [2] is described as follows: High-throughput drug toxicity screening in the BPDCN cell line Cal-1 (AID 1224825). Particulars: Cal-1 BPDCN cell viability, qHTS; at 45.8 µM (top of the series) unless noted. The method in brief:
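Exponentially growing Cal-1 cells, 500 per well in phenol red-free RPMI with 10% FBS, were exposed to compounds for 48 h at 37 °C, 5% CO2. Viability was read by CellTiter-Glo luminescence and normalised to DMSO (100%) and 9.2 uM bortezomib (0%).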

Experiment [3] in a line: qHTS Screen of the MIPE 4.0 Collection Against Ewings Sarcoma (RDES) (AID 1259252; active = well fitted curve in the direction sought with a large enough effect; an effect the other way counts as inactive or inconclusive; also: nearly all actives have a fitted effect of over 35% in size; also: potency is read from the fitted curve at half-maximal effect). A digest of the protocol:
(§1)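 Here, cells in 5% FBS RPMI were exposed for two days (48 h) to compound dilutions added four hours after plating. ATP-based CellTiter-Glo luminescence measured viability, normalized to vehicle and no-cell blanks.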

A short description of experiment [4]: qHTS profiling for inhibitors of Plasmodium falciparum (3D7) proliferation (AID 743322).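 Also: infected erythrocytes exposed to compound for 72 h before lysis; 100% = DMSO vehicle wells and 0% = 0.29 µM artemisinin.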 Particulars: P. falciparum 3D7 proliferation; at 28.7 µM (top of the series). The method in brief:
(§2)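 Erythrocytes infected with P. falciparum (0.3% parasitemia, 2.5% hematocrit) incubated with compounds 72 h at 37 C, 5% CO2. Lysis with saponin/Triton buffer containing SYBR Green I, overnight at room temperature in the dark; DNA fluorescence (485/535 nm) normalised to 0.29 uM artemisinin and DMSO.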

The nature of experiment [5]: qHTS profiling for inhibitors of Plasmodium falciparum (DD2) proliferation (AID 743323). Particulars: lower = more inhibition; at 28.7 µM (top of the series). The method in brief: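 1536-well qHTS; infected RBCs 0.3% parasitemia/2.5% Hct final; cpd 72 h 37 C 5% CO2; lysis buffer + SYBR Green I, o/n RT dark; FI 485/535; norm. to 0.29 uM artemisinin and DMSO, plate-stack corrected.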

A short description of experiment [6]: qHTS profiling for inhibitors of Plasmodium falciparum (HB3) proliferation (AID 743324; active = well fitted curve in the direction sought with a large enough effect; an effect the other way counts as inactive or inconclusive;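 also: 100% = DMSO vehicle wells and 0% = artemisinin-treated control wells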). Particulars: Plasmodium falciparum HB3 blood-stage proliferation; at 28.7 µM (top of the series). The method in brief:
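P. falciparum HB3 grown in erythrocytes (0.3% parasitemia, 2.5% hematocrit final) with compound for 72 h at 37 C, 5% CO2. Parasite DNA detected by SYBR Green after saponin/triton lysis overnight; normalized to 0.29 uM artemisinin and DMSO.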

Experiment [7] can be described thus: qHTS profiling of the MIPE4 collection as inhibitors of Plasmodium falciparum (3D7) proliferation (AID 743344).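 Also: scaled between DMSO vehicle wells and 0.29 µM artemisinin as full inhibition.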 Particulars: P. falciparum 3D7 in erythrocytes, SYBR Green DNA fluorescence, 72 h; at 28.5 µM (top of the series) unless noted. The method in brief: as §2
Experiment [8] is described as follows: qHTS profiling of the MIPE4 collection as inhibitors of Plasmodium falciparum (DD2) proliferation (AID 743345). Particulars: P. falciparum Dd2 in erythrocytes, SYBR Green DNA, 72 h; at 28.5 µM (top of the series) unless noted. The method in brief: as §2
The nature of experiment [9]: qHTS profiling of the MIPE4 collection as inhibitors of Plasmodium falciparum (DD2) proliferation (Rep 2) (AID 743346). The settings on record: P. falciparum Dd2 in erythrocytes, SYBR Green DNA, 72 h; at 28.5 µM (top of the series) unless noted. The method in brief:
as §2

Experiment [10] in a line: qHTS profiling of the MIPE4 collection as inhibitors of Plasmodium falciparum (HB3) proliferation (AID 743347).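 Also: plate controls were DMSO vehicle wells for no effect and artemisinin wells for full effect.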 The settings on record: P. falciparum HB3 in erythrocytes, SYBR Green DNA, 72 h; at 28.5 µM (top of the series) unless noted. The method in brief: as §2
Experiment [11] in a line: qHTS assay for measurement of the activity of small molecule inhibitors on Zika virus induced Caspase-3 activity in human astrocytoma cells (AID 1224859; active = well fitted curve in the direction sought with a large enough effect; an effect the other way counts as inactive or inconclusive;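 also: plate controls were ZIKV-infected untreated cells for no effect and uninfected cells for full effect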). A digest of the protocol:
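Caspase activation in ZIKV-infected SNB-19 cells (2 FFU/cell, 6 h) measured by Caspase-Glo 3/7 luminescence after 30 min RT; compound pre-incubated 1 h; normalised to uninfected and infected controls.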

The nature of experiment [12]: qHTS Screen of the MIPE 4.0 Collection Against Ewings Sarcoma (EW8) (AID 1259255; active = well fitted curve in the direction sought with a large enough effect; an effect the other way counts as inactive or inconclusive; also: nearly all actives have a fitted effect of over 35% in size; also: potency is read from the fitted curve at half-maximal effect;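 as to viability: 100% = DMSO-treated cells and 0% = medium-only wells without cells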). A digest of the protocol:
as §1

Experiment [13] in a line: qHTS Screen of the MIPE 4.0 Collection Against Ewings Sarcoma (TC32) (AID 1259256; active = well fitted curve in the direction sought with a large enough effect; an effect the other way counts as inactive or inconclusive; also: nearly all actives have a fitted effect of over 45% in size; also: potency is read from the fitted curve at half-maximal effect). A digest of the protocol: as §1
A short description of experiment [14]: Identifying Small Molecule Inhibitors of Pancreatic Cancer Stem Cells (SN12C, Spheroid) (AID 1259360; active = well fitted curve in the direction sought with a large enough effect; an effect the other way counts as inactive or inconclusive;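 also: 100% = DMSO-treated cells and 0% = wells without cells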). Particulars: Potency: SN12C spheroid viability. A digest of the protocol: (§3)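 Pre-formed 14-day tumor spheroids or adherent cells dosed and incubated 48 h, 37C, 5% CO2. Viability assessed by CellTiter-Glo.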
Experiment [15] in a line: qHTS Screen of the MIPE 4.0 Collection Against Ewings Sarcoma (TC71) (AID 1259253; active = well fitted curve in the direction sought with a large enough effect; an effect the other way counts as inactive or inconclusive; also: nearly all actives have a fitted effect of over 40% in size; also: potency is read from the fitted curve at half-maximal effect). The method in brief: as §1
Experiment [16] in a line: qHTS assay for measurement of the activity of small molecule inhibitors on Zika virus induced Caspase-3 activity in human iPSC derived neural progenitor cells (hNPCs) (AID 1224857; active = well fitted curve in the direction sought with a large enough effect; an effect the other way counts as inactive or inconclusive; also: nearly all actives have a fitted effect of over 65% in size; also: potency is read from the fitted curve at half-maximal effect). The method in brief:
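Zika virus (2 FFU/cell) infection of human iPSC-derived NPCs, 6 h, following 1 h compound preincubation. Read-out: Caspase-Glo 3/7 luminescence.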

Experiment [17] can be described thus: Identifying Small Molecule Inhibitors of Pancreatic Cancer Stem Cells (A2780, Spheroid) (AID 1259357; active = well fitted curve in the direction sought with a large enough effect; an effect the other way counts as inactive or inconclusive;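 also: spheroids pre-formed over 14 days in stem cell medium on hydrogel; compound exposure lasted 48 h before the ATP luminescence read; 100% = DMSO treated cells and 0% = wells without cells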). The settings on record: Potency: A2780 spheroid viability. A digest of the protocol: as §3

Records with an inconclusive call do not appear. Calls of active or inactive are those of the source. Unless noted, no rule for the calls is given here.

For the compound `COc1cc2ncnc(Nc3ccc(F)c(Cl)c3)c2cc1OCCCN1CCOCC1`, the cell viability, % of control (lower = more cytotoxic) in [1] stood at 14.5% [at 92.2 µM]. In experiment [2], this compound gave a viability (% of control) of 4.41% [at 92.2 µM]. In experiment [3], the Potency is 10.8 µM (active).

Turning to `CO[C@@H](C(=O)N1Cc2[nH]nc(NC(=O)c3ccc(N4CCN(C)CC4)cc3)c2C1)c1ccccc1`, the remaining parasite growth % (stronger effect = lower value) in [4] was found to be 5.46%. The activity, percent of control in experiment [5] came out at 24.6%. For the same compound, the remaining proliferation (% of control), lower = more inhibition in [6] is 7.25%. This compound yielded a parasite growth, % of DMSO control in [7] of 6.06%. For the same compound, in experiment [8], the parasite growth remaining, % of DMSO control (lower = more inhibition) was found to be 12.3%. Also, the parasite growth, % of control (lower = inhibition) in experiment [9] is 10.5%. In addition, the growth, % of control in experiment [10] was 3.96%. In addition, the cell viability, % of control (lower = more cytotoxic) in experiment [1] was determined as 134%. Further, the Potency entry in experiment [11] and in [14] was “inactive” each time. The results for the Potency in experiment [12] and in experiment [13] were 0.0935 µM (active) and 0.0662 µM (active), respectively.

`C[C@]12CCC3c4ccc(O)cc4CCC3C1CCC2=O` (stereo not given in full) registered a parasite growth, % of DMSO control in experiment [7] of 51.9%. Further, the parasite growth remaining, % of DMSO control (lower = more inhibition) in [8] turned out to be 75.4%. Moreover, the parasite growth, % of control (lower = inhibition) in experiment [9] was determined as 54.3%. Besides, the growth, % of control in experiment [10] is 66.9%. Moreover, in [1], the cell viability, % of control (lower = more cytotoxic) was 54%. In addition, the Potency entry in [11] is “inactive”. In addition, the Potency in experiment [15] is 14.8 µM (active); in [13] it was 6.62 µM (active).

For `O=C(CCN1CCN(C(=O)OCc2cc(Cl)cc(Cl)c2)CC1)c1ccc2[nH]c(=O)oc2c1`, in [7], the parasite growth, % of DMSO control was 101%. The parasite growth remaining, % of DMSO control (lower = more inhibition) in experiment [8] is 103%. The compound further showed a parasite growth, % of control (lower = inhibition) in experiment [9] of 85%. In experiment [10], the growth, % of control is 105%. Besides, the cell viability, % of control (lower = more cytotoxic) in experiment [1] amounted to 231%. For the same compound, the Potency in experiment [16] was 20.9 µM (active). Besides, the Potency entry in experiment [3], in [15], in [12] and in experiment [13] was “inactive” throughout.

Consider `O=C(O)c1ccccc1C(=O)Nc1ccc(-c2ccccc2)cc1`, for which the parasite growth remaining, % of DMSO control (lower = more inhibition) in experiment [8] is 104%. Moreover, the cell viability, % of control (lower = more cytotoxic) in experiment [1] was 156%. Further, the Potency entry in experiment [16], in experiment [3], in experiment [15] and in [12] was “inactive” throughout.

As for `CC(C)OC(=O)CCCC=CC[C@@H]1[C@H](C=C[C@@H](O)COc2cccc(C(F)(F)F)c2)[C@H](O)C[C@@H]1O`, the parasite growth, % of DMSO control in experiment [7] came out at 23.8%. Besides, the parasite growth remaining, % of DMSO control (lower = more inhibition) in experiment [8] is 76.3%. Further, the parasite growth, % of control (lower = inhibition) in [9] came to 33.1%. Also, the growth, % of control in experiment [10] worked out at 15.8%. Further, the cell viability, % of control (lower = more cytotoxic) in experiment [1] is 286%. For the same compound, the Potency result in experiment [11], in experiment [3] and in experiment [13] was “inactive” each time. Also, the Potency in experiment [15] was 16.6 µM (active).

For the compound `O=C(O)c1ccc(-c2c[nH]c3ncc(-c4ccccc4)cc23)cc1C1CCCC1`, the parasite growth, % of DMSO control in experiment [7] is 5.48%. Besides, the parasite growth remaining, % of DMSO control (lower = more inhibition) in experiment [8] amounted to 8.18%. This compound came in with a parasite growth, % of control (lower = inhibition) in [9] of 9.67%. Also, the growth, % of control in experiment [10] was found to be 3.77%. Besides, the cell viability, % of control (lower = more cytotoxic) in experiment [1] was found to be 116%. For the same compound, the Potency result in experiment [16], in experiment [11] and in [13] was “inactive” each time.

In experiment [4], `CC(C)(C)c1cc(C(=O)O)c(NC(=O)Nc2ccc3[nH]ncc3c2)s1` registered a remaining parasite growth % (stronger effect = lower value) of 97%. Besides, the activity, percent of control in [5] turned out to be 95.5%. Further, the remaining proliferation (% of control), lower = more inhibition in experiment [6] came to 70.8%. Also, the parasite growth, % of DMSO control in experiment [7] is 74.4%. For the same compound, the parasite growth remaining, % of DMSO control (lower = more inhibition) in experiment [8] came out at 93.1%. This compound displayed a parasite growth, % of control (lower = inhibition) in experiment [9] of 81.5%. This compound displayed a growth, % of control in experiment [10] of 69.6%. For the same compound, in [1], the cell viability, % of control (lower = more cytotoxic) is 134%. Also, the Potency entry in experiment [16], in experiment [11], in [12], in [17] and in [14] was “inactive” throughout.

In experiment [7], `CS(=O)(=O)N(Cc1ccco1)CC(O)Cn1c2ccccc2c2ccccc21` (stereo not given) returned a parasite growth, % of DMSO control of 34.3%. For the same compound, the parasite growth remaining, % of DMSO control (lower = more inhibition) in experiment [8] worked out at 12.4%. In experiment [9], the parasite growth, % of control (lower = inhibition) is 58.2%. In experiment [10], this compound returned a growth, % of control of 16.4%. Moreover, in experiment [1], the cell viability, % of control (lower = more cytotoxic) worked out at 75.4%. Further, in [2], the viability (% of control) was found to be 65.5%.

On to `COc1ccc(-c2cc(=O)c3c(O)cc(O)cc3o2)cc1O`, for which the parasite growth, % of DMSO control in experiment [7] is 30.9%. In addition, the parasite growth remaining, % of DMSO control (lower = more inhibition) in experiment [8] was 44.4%. The parasite growth, % of control (lower = inhibition) in [9] worked out at 43.3%. Moreover, the growth, % of control in experiment [10] was found to be 67.5%. In addition, the cell viability, % of control (lower = more cytotoxic) in experiment [1] was determined as 97.2%. For the same compound, the Potency is 18.7 µM (active) in experiment [16]; 5.26 µM (active) in [3]; 9.35 µM (active) in experiment [15]; 13.2 µM (active) in experiment [12]; 14.8 µM (active) in experiment [13].

Values taken from PubChem BioAssay (NCATS).
